This is part of a sample that, as a whole, favours compounds with a hit. Of some 83,000 tested, about 20% had one in any assay.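 Growth was measured after 48 h exposure to one concentration of compound in 96-well plates. Values under 10 count as active.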 Unmarked numbers belong to inactive results. Calls of active or inactive are those of the source.
Experiments:
Assay in all cases: NCI-60 one-dose screen, 48 h (100 = growth as untreated, 0 = no growth, -100 = all killed)
Conditions in all cases: 10 µM unless noted
SR leukemia = tested on: SR leukemia
RPMI-8226 leukemia = tested on: RPMI-8226 leukemia
OVCAR-8 ovarian = tested on: OVCAR-8 ovarian
OVCAR-5 ovarian = tested on: OVCAR-5 ovarian
OVCAR-4 ovarian = tested on: OVCAR-4 ovarian
SK-OV-3 ovarian = tested on: SK-OV-3 ovarian
IGROV1 ovarian = tested on: IGROV1 ovarian
HS 578T breast = tested on: HS 578T breast
NCI/ADR-RES ovarian = tested on: NCI/ADR-RES ovarian

| Structure (SMILES) | growth (SR leukemia) | growth (RPMI-8226 leukemia) | growth (OVCAR-8 ovarian) | growth (OVCAR-5 ovarian) | growth (OVCAR-4 ovarian) | growth (SK-OV-3 ovarian) | growth (IGROV1 ovarian) | growth (HS 578T breast) | growth (NCI/ADR-RES ovarian) |
| --- | --- | --- | --- | --- | --- | --- | --- | --- | --- |
| Cc1ccc([C@H]2c3[nH]c4ccccc4c3C[C@H]3C(=O)N(CCCCCCC(=O)NO)CC(=O)N23)s1 | 23% | 27.9% | 44.4% | 52.8% | 79.5% | 86.3% | 55.7% | 76.6% | 94.3% |
| CC1(C)CC[C@]23CC[C@]4(C)[C@H](CC[C@@H]5[C@@]6(C)CC[C@H](NCO)C(C)(C)[C@@H]6CC[C@]54C)[C@H]2[C@H]1OC3 | 3.69% (active) | 19.3% | 96.1% | 60.4% | 76.9% | 105% | 64.8% | 90.7% | 82.6% |
| CN1CCN(Cc2ccc(NC(=O)c3cncc(C#Cc4cnc5ccc(N)nn45)c3)cc2C(F)(F)F)CC1 | 5.19% (active) | 24.7% | 16.5% | 32% | 46.1% | 45.3% | -4.68% (active) | 20.6% | 89.8% |
| COc1ccc(/C(=N\N=C(N)N)c2ccc(Cl)cc2)cc1OC | 42.7% | 70.4% | 87.2% | 78.2% | 88.4% | 78.5% | 51.5% | 67.5% | 99.3% |
| COc1ccc2[nH]cc(-c3nn4cc(-c5ccncc5)nc4s3)c2c1 | 61.5% | 43.8% | 52% | 107% | 71.1% | 88.3% | 41.4% | 87.5% | 48.9% |
| C#Cc1nc(/C=C/CCCCCCC(=O)NO)cs1 | -39.9% (active) | -12.7% (active) | 31.8% | 59.3% | 47.2% | 88.8% | -80.3% (active) | 80% | 24.9% |
| O=C(Nc1cc(C(F)(F)F)cc(C(F)(F)F)c1)Nc1ccc2oc(=O)ccc2c1 | 14% | -21.5% (active) | 14.2% | 18% | 32.6% | -1.5% (active) | 17.3% | 36.8% | 4.16% (active) |
| CN1CCN(Cc2ccc(NC(=O)c3cncc(C#Cc4cnc5ccc(OC6CCOCC6)nn45)c3)cc2C(F)(F)F)CC1 | -16.2% (active) | -20.9% (active) | -58.8% (active) | -55.4% (active) | -53.7% (active) | -73.7% (active) | -43.3% (active) | -38.1% (active) | -37.7% (active) |
| Cc1ccc(/C=N/Nc2nc(Nc3ccccc3)nc(Nc3ccc(S(N)(=O)=O)cc3)n2)cc1 | 35.5% | 44% | 69.2% | 84.5% | 69.6% | 110% | 53.4% | 62.9% | 101% |
| NC(N)=NS(=O)(=O)c1ccc(N=Nc2c(N)nn(-c3ccc([N+](=O)[O-])cc3[N+](=O)[O-])c2N)cc1 | 107% | 99.1% | 100% | 106% | 104% | 91.4% | 103% | 97.9% | 99.3% |
| CN(C)CCNc1ccc2ncc(C#Cc3cncc(C(=O)Nc4ccc(CN5CCN(C)CC5)c(C(F)(F)F)c4)c3)n2n1 | 0.232% (active) | -11.2% (active) | 1.03% (active) | 11.4% | -10.1% (active) | 45.1% | 0.103% (active) | -16.1% (active) | 76% |
| CN1CCN(Cc2ccc(NC(=O)c3cncc(C#Cc4cnc5ccc(OCC(F)F)nn45)c3)cc2C(F)(F)F)CC1 | -24.3% (active) | -21.7% (active) | -74.6% (active) | -47.1% (active) | -62.6% (active) | -24.2% (active) | -53.8% (active) | -34.1% (active) | -28.1% (active) |
| N#Cc1c(-c2ccc(Br)cc2)cc(-c2c[nH]c3ccccc23)nc1N | 25.4% | 34.4% | 66.4% | 63.9% | 74.7% | 52.6% | 34.4% | 58.6% | 24.9% |
| CCC1=Cc2c(OC)cccc2OC12C=Cc1c(OC)cccc1O2 (configuration not stated) | 15.2% | 25.2% | 24.3% | 36.5% | 76.7% | 56.5% | 29.8% | 28.4% | -24.2% (active) |
| COc1cccc(N2CCN(C3=C(Cl)C(=O)c4ncccc4C3=O)CC2)c1 | 4.42% (active) | 55.8% | 82.8% | 124% | 80.5% | 93.8% | 80.8% | 84.4% | 81.9% |
| C#C[C@]1(O)CC[C@H]2[C@@H]3CC=C4c5sc(N(C)c6ccccc6)nc5CC[C@]4(C)[C@H]3CC[C@@]21C | 43.7% | 2.94% (active) | 82% | 92.5% | 94% | 98.7% | 107% | 89.8% | 82.1% |
| COc1ccc(/C=N/NC(=O)c2c(N)nn(C)c2Nc2ccccc2)cc1 | 18.9% | 61.6% | 70.8% | 76.9% | 87% | 49.6% | 39.6% | 38.1% | 33% |
| CC(=O)N(O)CCCCCNC(=O)CCC(=O)N(O)CCCCCNC(=O)CCC(=O)N(O)CCCCCN(CCCCCCCCCC[P+](c1ccccc1)(c1ccccc1)c1ccccc1)CCCCCCCCCC[P+](c1ccccc1)(c1ccccc1)c1ccccc1 | 1.64% (active) | -13.9% (active) | 10.5% | 16.2% | 5.75% (active) | -10% (active) | -63.9% (active) | 16.3% | 73.5% |
| NS(=O)(=O)c1ccc(Nc2nc(N/N=C/c3ccc4c(c3)OCO4)nc(Nc3ccccc3)n2)cc1 | 20% | 54.3% | 49.7% | 90.8% | 55.5% | 65.7% | 36.6% | 52% | 90.9% |
| COc1ccc(/C=N\NC(=O)c2cnn(CC(O)c3ccccc3)c2N)cc1OCc1ccc(Cl)cc1 (configuration not stated) | 65.8% | 65.5% | 74% | 79.9% | 74.1% | 93.8% | 91.9% | 43.2% | 72.2% |
| CNC(=O)c1cc(N2CCc3cc(NC(=O)Nc4ccc(N5CCOCC5)c(C(F)(F)F)c4)ccc32)ccn1 | 14.4% | 16% | 23.5% | 57.4% | 41.4% | 80% | 37.3% | -0.517% (active) | 16.8% |
| CNc1sc(S(=O)(=O)NC)nc1S(=O)(=O)c1ccc(C)cc1 | 101% | 99.2% | 102% | 92.2% | 108% | 105% | 95.1% | 103% | 103% |
| COc1ccc(-c2nc(C#N)c(N3CCC(S(=O)(=O)N4CCOCC4)CC3)o2)cc1 | 83.8% | 101% | 106% | 97.1% | 97.8% | 107% | 93% | 102% | 97.2% |
| CCOC(=O)Nc1ccc2c(ccn2C(=O)c2cccc(F)c2)c1 | 16.8% | 24.6% | 43.9% | 60.5% | 68.8% | 55.3% | 45.4% | 39.1% | 19.8% |
| O=C(/C=C/c1ccc(F)cc1)Nc1cccc2cccnc12 | 103% | 94.2% | 106% | 104% | 93.3% | 90.2% | 71.8% | 112% | 102% |
| CN1CCN(Cc2ccc(NC(=O)c3cncc(C#Cc4cnc5ccc(O[C@@H]6CCOC6)nn45)c3)cc2C(F)(F)F)CC1 | -29.7% (active) | -24.1% (active) | -60.1% (active) | -66% (active) | -73.7% (active) | -67.8% (active) | -51.9% (active) | -46.9% (active) | -34.5% (active) |
| O=C1/C(=C/c2cc(F)cc(F)c2)Cc2cc3c(cc21)OCO3 | 18.4% | 52.3% | 42.5% | 65.3% | 61.9% | 35.6% | 36.9% | 46.9% | 19.4% |
| Cc1ccc(-c2nc(SCC(=O)c3ccccc3)nc(Nc3ccc(S(N)(=O)=O)cc3)c2C#N)cc1 | 56.9% | 65.4% | 34.6% | 97.3% | 24.3% | 107% | 86.3% | -0.186% (active) | 81.7% |

Source: PubChem BioAssay (NCI)
